According to PubChem BioAssay AID1851 (National Center for Advancing Translational Sciences (NCATS), 2009):
The campaign covered roughly 16,000 compounds. About 2,600 (16%) were called active. About 20% were inconclusive and are not listed. These entries were drawn from the full list. Values without a mark were called inactive. Calls follow the shape of the dose curve; as a rule, active = well fitted curve in the direction sought with a large enough effect; inconclusive = small, poorly fitted or top-dose-only effect, or effect the other way; inactive = no such curve, though single readings can be large or run the other way.

target: Cytochrome P450 2D6 (Homo sapiens) (UniProt P10635); test: Cytochrome panel assay with activity outcomes; details: recombinant CYP, pro-luciferin dealkylation, luminescence, p450-cyp2d6; series mostly up to 57.1 µM
% is scaled to controls: 0 for no effect and ±100 for the full control effect.

Cytochrome P450 2D6 (Homo sapiens), sequence (P10635 whole entry, looked up): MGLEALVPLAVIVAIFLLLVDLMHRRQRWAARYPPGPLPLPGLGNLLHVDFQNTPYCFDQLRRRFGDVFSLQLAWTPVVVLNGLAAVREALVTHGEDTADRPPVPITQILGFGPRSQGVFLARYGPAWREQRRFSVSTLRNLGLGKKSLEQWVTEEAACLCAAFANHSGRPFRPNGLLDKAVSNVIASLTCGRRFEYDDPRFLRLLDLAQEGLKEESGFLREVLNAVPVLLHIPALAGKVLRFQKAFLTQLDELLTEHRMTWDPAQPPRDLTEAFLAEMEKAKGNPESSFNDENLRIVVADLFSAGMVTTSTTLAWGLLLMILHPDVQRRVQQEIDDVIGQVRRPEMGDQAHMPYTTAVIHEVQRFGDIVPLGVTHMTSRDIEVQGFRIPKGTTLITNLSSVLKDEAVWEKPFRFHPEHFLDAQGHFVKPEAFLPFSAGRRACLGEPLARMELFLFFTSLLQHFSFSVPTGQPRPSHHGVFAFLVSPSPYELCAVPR

SMILES	activity, negative = inhibition	AC50
NCCSCc1ccccc1Cl	–	3.16 µM (active)
COc1cc(C(=O)Nc2ccc(-c3nnc(-c4ccco4)o3)cc2)cc(OC)c1OC	–	inactive
O=c1c(-c2ccc(F)cc2)nc2cnc(N3CCNCC3)nc2n1C1CC1	–	inactive
CCOC(=O)C1(N(CC)CC)Sc2cc(C)ccc2NC1=O (centres undefined)	–	inactive
Cc1cc(NC(=O)COC(=O)c2ccc(S(=O)(=O)N3CCCc4ccccc43)cc2)no1	–	inactive
COc1ccc(-c2nc(-c3cccc(C)c3)nc(N3CCN(C)CC3)c2C#N)cc1	–	inactive
CC(C)=C[C@H]1[C@@H](COC(=O)c2ccccc2Cl)C1(C)C	-3.97% [at 11.4 µM]	–
CCc1cccc(C)c1NC(=O)CSc1nc2ccc(N3C(=O)c4ccccc4C3=O)cc2s1	–	inactive
N[C@@H](Cc1cc(-c2ccc(Cl)cc2Cl)cc(CP(=O)(O)O)c1O)C(=O)O	–	inactive
COc1ccc2c(c1)C(c1ccc([N+](=O)[O-])cc1)=NNC(c1ccco1)=N2	–	11.2 µM (active)
O=C(O)C1=CCNCC1	–	inactive
Cc1nc2cnc(N3CCOCC3)nc2n(C)c1=O	–	inactive
COC(=O)C/C=C\[C@@H](C)[C@@H](/C=N\OC[C@@H]1O[C@H](c2ccccc2)C=C[C@@H]1Oc1ccc(OC)cc1)NS(=O)(=O)c1ccc(C)cc1	-14% [at 11.4 µM]	–
CC(=O)OCCNC(=O)c1cccnc1	–	inactive
Cn1c(-c2ccc(Br)cc2)cnc1NCc1cccnc1	–	0.501 µM (active)
Cc1cc(C(F)(F)F)nn1CC(=O)Nc1cccnc1	–	12.6 µM (active)
CCS(=O)(=O)c1ccc(O)c(NC(=O)Nc2ccccc2)c1	–	4.47 µM (active)
CC(=O)CC(=O)[C@@]1(O)CC[C@@H]2[C@@H]3C=C(C)C4=CC(=O)CC[C@@H]4[C@H]3CC[C@]21C	–	inactive
O=C(O/N=C\c1ccc(N2CCCCC2)c([N+](=O)[O-])c1)c1c(F)cccc1F	–	inactive
COc1ccc(COC(=O)N/N=C2/C[C@@H](O)[C@@H](O)[C@@H]3[C@H]4C(=O)N(c5ccc(F)cc5F)C(=O)[C@@H]4CC[C@H]23)cc1	-14.9% [at 11.4 µM]	–
Cc1cccc2cc(=O)[nH]c(C)c12	–	inactive
COCCn1c(=O)c(C)nc2cnc(Nc3cccc(OC)c3)nc21	–	inactive
O=C(O)[C@H]1[C@H](C(=O)O)[C@H](C(=O)O)C[C@@H]1C(=O)O	-4.27% [at 11.4 µM]	–
Cc1ccc(N2C(=O)CSC2c2cccnc2)cc1F (centres undefined)	–	inactive
O=c1ccnc(SCc2ccc(Cl)cc2)[nH]1	6.62% [at 11.4 µM]	–

SMILES	activity, negative = inhibition	AC50
COc1cc(CN2CCCCC2)cc2cc(C(=O)O)c(=O)oc12	4.16% [at 11.4 µM]	–
CCOC(=O)c1cc(-c2ccccc2)sc1NC(=O)c1ccc(OC)cc1	–	inactive
Cc1c(Br)c([N+](=O)[O-])nn1CC(=O)NCc1ccccn1	–	inactive
CCN(CC)C(=O)CSc1nnc(C2CCCCC2)o1	–	inactive
Clc1ccccc1C(Nc1cnccn1)Nc1cnccn1	10.1% [at 11.4 µM]	–
CCC(=O)Nc1cc2c(cc1C(=O)c1ccccc1)OCCO2	–	inactive
Cc1cnc(CNc2cc(-c3ccccc3Cl)ncn2)cn1	–	inactive
O=[n+]1c2c(n([O-])c3cc(F)c(F)cc31)CCCC2	–	inactive
c1csc(CNc2ncncc2-c2ccc3c(c2)OCO3)c1	–	10 µM (active)
COc1ccc(C(=O)Nc2ccc3c(c2)nc(CN2CCN(C(C)=O)CC2)n3C)cc1	–	inactive
N[C@H](CCCC(=O)O)C(=O)O	–	inactive
Cc1ccc(CSc2nnc(C(F)(F)F)n2Cc2ccc(F)cc2)cc1	–	inactive
Cc1ccc(-n2c3c(c(=O)[nH]c2=O)C(C(F)(F)F)(C(F)(F)F)NC(=O)N3)cc1	–	inactive
CN(Cc1ccco1)c1ncncc1-c1ccccc1Cl	–	12.6 µM (active)
CCOC(=O)CCN1C(=O)[C@H]2[C@H]3[C@H](O)[C@H](O)C/C(=N/O[C@@H]4O[C@@H](COC(C)=O)[C@@H](OC(C)=O)[C@@H](OC(C)=O)[C@H]4OC(C)=O)[C@H]3CC[C@@H]2C1=O	–	3.16 µM (active)
COCCn1c(=O)c(-c2ccc(OC)cc2)nc2cnc(N3CCNCC3)nc21	–	inactive
O=C(NCc1ccccc1)c1sc(=S)n2c1[nH]c(=O)c1ccccc12	–	inactive
CN(Cc1ccco1)c1ncncc1-c1cccc(C#N)c1	–	inactive
O=C(NCCc1c[nH]c2ccccc12)[C@@H]1C[C@H]1[C@@H](NP(=O)(c1ccccc1)c1ccccc1)c1ccccc1	–	inactive
COc1ccc2[nH]cc(CCNc3ccnc(-c4ccoc4)n3)c2c1	–	12.6 µM (active)
N=C(N)SCCN	–	inactive
FC(F)(F)c1ccccc1-n1ccnc1	–	inactive
CCOC(=O)C1CCCN(S(=O)(=O)c2ccccc2)C1 (centres undefined)	–	inactive
COc1ccccc1-c1cncnc1NCc1cccs1	–	15.8 µM (active)
CCNc1ncc2nc(-c3ccc(F)cc3)c(=O)n(C)c2n1	–	inactive

SMILES	activity, negative = inhibition	AC50
c1ccc(C[C@@H](Nc2cccnc2)c2ccccc2)cc1	–	1 µM (active)
Cc1nnc(NC(=O)CSc2ncnc3c2cnn3-c2ccccc2C)s1	–	inactive
Nc1ncc(-c2ccccc2)n1CC1CCCO1 (centres undefined)	–	3.55 µM (active)
Cc1ccc(NC(=O)Nc2ncccc2C)cc1	–	inactive
O=C(CCCN1C(=O)C2C3C=CC(C3)C2C1=O)N1CCN(c2ccccc2)CC1 (centres undefined)	–	inactive
CCOc1cc(CC(=O)N[C@@H](CC(C)C)c2ccccc2N2CCCCC2)ccc1C(=O)O	–	inactive
NC(=O)CNC(=O)[C@@H]1CC2(CC(c3ccc(Cl)cc3)=NO2)CN1C(=O)c1ccccc1 (some centres undefined)	–	inactive
FC(F)(F)c1cccc(N2CCN(CC3CC4C=CC3C4)CC2)c1 (centres undefined)	–	2.51 µM (active)
COc1ccc(NC(=O)N2CCCC2C(=O)Nc2ccccc2)cc1 (centres undefined)	–	inactive
CC(C)CO/N=C1/C[C@@H](O)[C@@H](O)[C@@H]2[C@@H]3C(=O)N(Cc4ccc5c(c4)OCO5)C(=O)[C@H]3CC[C@H]12	-12.3% [at 11.4 µM]	–
O=c1oc(-c2ccco2)nc2c1cnn2-c1ccccc1	–	inactive
Cc1nc2nc[nH]n2c(=O)c1NC(=O)CC12CC3CC(CC(C3)C1)C2	–	inactive
CC1CCCC(C)N1CCNC(=O)Cn1nc(-c2ccccc2)ccc1=O (centres undefined)	–	22.4 µM (active)
Cc1ccc(C)c(NC(=O)Cn2c([N+](=O)[O-])cnc2C)c1	–	inactive
Cn1nnnc1SCC(=O)Nc1ccccc1[N+](=O)[O-]	–	inactive
c1ccc2c(-c3c[nH]c4ccccc34)c3ccccc3nc2c1	–	10 µM (active)
COc1ccc(NC(C)=O)cc1NC(=O)CN1CCN(C2c3ccccc3-c3ccccc32)CC1	–	15.8 µM (active)
CN(C)[C@H]1C(=O)C(C(=O)NCN2CCCC2)=C(O)[C@]2(O)C(=O)C3=C(O)c4c(O)cccc4[C@@](C)(O)[C@H]3C[C@@H]12	–	inactive
CCOc1ccc(NC(=O)N2CCC(c3ccc(C)cc3)C2)cc1 (centres undefined)	–	inactive
COc1cccc(-c2ccc3ncnc(N(C)Cc4ccco4)c3c2)c1	–	10 µM (active)
O=C(N/N=C/c1c[nH]c2ccc(Br)cc12)c1ccn(Cc2ccc(Cl)cc2)n1	–	12.6 µM (active)
O=c1[nH]c(SCc2cccc([N+](=O)[O-])c2)nc2nc[nH]c12	10.7% [at 11.4 µM]	–
Cc1ccc(-c2nnc(-c3ccc(NC(=O)c4cccs4)cc3)o2)cc1	–	inactive
COc1ccc2[nH]cc(CCNc3nc(-c4ccccc4OC)nc4ccccc34)c2c1	–	12.6 µM (active)
COc1ccc(-c2cc(C3CCN(c4cc(Cl)nc(N)n4)CC3)[nH]n2)cc1	–	inactive

SMILES	activity, negative = inhibition	AC50
O=C(Cc1ccccc1)NC1CCN(S(=O)(=O)c2ccc(C(=O)O)cc2)CC1	–	inactive
C[C@@](Cc1ccc(O)c(O)c1)(NN)C(=O)O	–	inactive
COc1ccc2cc(C)c3nnc(SCC(=O)Nc4nc(-c5ccccc5)cs4)n3c2c1	–	inactive
Cc1c(NC(=O)CN2CCN(c3ccccc3)CC2)c(=O)n(-c2ccccc2)n1C	–	inactive
COc1cc(C(=O)OCC(=O)Nc2cc(C)on2)cc(OC)c1OC	–	inactive
CC(C)c1ccc2c(c1)C(c1ccc(N3CCOCC3)cc1)=NNC(c1cccs1)=N2	–	7.08 µM (active)
COc1ccc(-n2c(-c3ccccc3)nc(=S)c3c2CCCC3)cc1	–	inactive
CCc1cc[n+](-c2nc3ccccc3nc2C(=C=[N-])C#N)cc1	–	inactive
CCOC(=O)Cn1c(-c2ccccc2)nc2ccccc2c1=O	–	inactive
CCOC(=O)c1c2ccc(OCC(=O)N/N=C/c3ccc(Cl)cc3)cc2n2ccccc12	–	inactive
S=C(S)O[C@@H]1C[C@@H]2C[C@H]1[C@@H]1CCC[C@H]21	–	inactive
CCOC(=O)c1sc(NS(=O)(=O)c2ccccc2)nc1C	–	inactive
COc1cc(OC)c(C(=O)CCCCN2CCC3(CC2)NC(=O)NC3=O)cc1NS(=O)(=O)c1ccc(C(F)(F)F)cc1	–	inactive
COc1ccc(-c2c(C)oc3c(CN4CCN(CCO)CC4)c(O)ccc3c2=O)cc1OC	–	inactive
Cc1ccc(OCC(=O)NNC(=O)CCc2ccccc2)cc1	–	inactive
CC1(C)OC(C(N)=O)C(C(N)=O)O1 (centres undefined)	–	inactive
O=C(NCC1CCCO1)c1nn2c(c1Cl)NC(c1ccc(F)cc1)CC2C(F)(F)F (centres undefined)	–	inactive
c1ncc(-c2ccc3c(c2)OCO3)c(NCCc2cnc[nH]2)n1	–	2.51 µM (active)
O=C(O)c1ccccc1C(=O)NCc1ccc(F)cc1	–	inactive
CCOc1ccccc1NC(=O)C(=O)NCC1CCCN1CC (centres undefined)	–	inactive
Cc1ccc(C(=O)NCCCN2CCOCC2)cc1N1CCCC1=O	–	inactive
CC(C)c1ccc(C(=O)CC2(O)C(=O)N(CN3CCOCC3)c3ccccc32)cc1 (centres undefined)	–	inactive
Cc1ccc(-c2nc(-c3nccc4ccccc34)oc2-c2ccccc2)cc1	-9.6% [at 11.4 µM]	–
Cc1cccc(OC2(c3ccccc3)OC(=O)c3ccccc32)c1C (centres undefined)	–	inactive
